Source: PubChem
Hits are enriched below; roughly 2.4% of the tested compounds scored in any of these assays.
Pol iota inh – blocks human DNA polymerase iota activity | actives 1% (n = 390,000) | AID 588590 | Pol iota fluorescent replication assay, 10 min | Q9UNA4 | Potency, µM (titrated, usually from 115 µM), inactives show at the top dose activity, negative = inhibition, usual class: inhibitors
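Pol iota at 10 nM preincubated 15 min with compounds at room temperature; reaction started with fluorescent substrate, 50 nM final. Fluorescence read kinetically at 0 and 10 min; buffer-only wells as negative control.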
Pol kappa inh – inhibitors of human DNA polymerase kappa; Q9UBT6; purified Pol kappa, fluorescent DNA synthesis assay, 10 min; Potency, µM (titrated, usually from 107 µM), without a hit: top-dose activity, negative = inhibition, actives largely listed as inhibitors; actives 0.53% (n = 400,000); AID 588579; also: % is scaled to controls: 0 for no effect and ±100 for the full control effect
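Fluorescent qHTS in 1536-well format: enzyme (10 nM) and compound sat 15 min at room temperature before 50 nM substrate (final) was added. Signal taken at 0 and 10 min; no-enzyme buffer wells were negative controls.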
POLB inh – blocks human DNA polymerase beta activity; P06746; Pol beta primer extension/strand displacement, fluorescence kinetic; Potency, µM (doses to about 114 µM), without a hit: at the top dose activity change, negative = inhibition, actives largely listed as inhibitors; actives 1.3% (n = 340,000); also: % is scaled to controls: 0 for no effect and ±100 for the full control effect
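Values derive from four-parameter Hill fits of normalized kinetic data: reads at 0 and 10 min following addition of 50 nM substrate to 10 nM Pol beta preincubated 15 min with compound.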
FEN1 inh-1 – inhibitors of human flap endonuclease 1; P39748; actives 0.35% (n = 390,000); Recombinant FEN1 flap cleavage, fluorescence, 15 min; Potency, µM (top dose mostly 114 µM), for the others: at the highest dose activity change, negative = inhibition, usual class: inhibitors; also: % is scaled to controls: 0 for no effect and ±100 for the full control effect; nearly all actives have a fitted effect of over 65% in size
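With each library titrated from low to high concentration, compounds met 10 nM FEN1 for 15 min at room temperature before 50 nM substrate was added; readings at 0 and 15 min fed four-parameter Hill curve fits.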
Pol eta inh – inhibitors of human DNA polymerase eta. AID 588591. recombinant Pol eta, fluorescent DNA replication assay. actives 1.2% (n = 390,000). Potency, µM (doses to about 114 µM), for the others: at the highest dose activity change, negative = inhibition, actives largely listed as inhibitors. Q9Y253; also: % is scaled to controls: 0 for no effect and ±100 for the full control effect
Target sequence (Q9Y253 whole entry, looked up): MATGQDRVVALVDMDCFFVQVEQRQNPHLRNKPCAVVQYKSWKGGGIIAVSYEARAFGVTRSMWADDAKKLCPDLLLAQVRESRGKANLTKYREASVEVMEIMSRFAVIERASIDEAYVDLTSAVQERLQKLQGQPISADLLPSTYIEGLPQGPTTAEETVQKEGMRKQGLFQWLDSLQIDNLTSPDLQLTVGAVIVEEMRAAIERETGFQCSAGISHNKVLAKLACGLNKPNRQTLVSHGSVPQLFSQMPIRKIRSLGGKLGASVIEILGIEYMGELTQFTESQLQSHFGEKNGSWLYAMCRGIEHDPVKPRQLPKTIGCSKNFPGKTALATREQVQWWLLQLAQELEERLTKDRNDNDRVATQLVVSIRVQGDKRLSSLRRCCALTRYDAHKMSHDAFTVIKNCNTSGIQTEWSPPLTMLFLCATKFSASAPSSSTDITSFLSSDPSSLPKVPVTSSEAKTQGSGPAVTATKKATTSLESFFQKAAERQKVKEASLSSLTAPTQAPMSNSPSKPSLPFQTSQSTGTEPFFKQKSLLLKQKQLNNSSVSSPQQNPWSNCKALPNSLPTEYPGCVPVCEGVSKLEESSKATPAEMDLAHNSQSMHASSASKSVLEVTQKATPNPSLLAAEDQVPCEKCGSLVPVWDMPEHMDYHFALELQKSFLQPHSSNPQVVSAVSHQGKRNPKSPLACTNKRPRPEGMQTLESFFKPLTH
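Pol eta (10 nM) was preincubated with compounds for 15 min at room temperature, after which fluorescent replication substrate (50 nM final) was added to start the reaction. Fluorescence was read kinetically at 0 and 10 min.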
WRN helicase inh – inhibitors of human WRN helicase; Q14191; WRN helicase unwinding, fluorescent forked duplex, kinetic; Potency, µM (doses to about 114 µM), without a hit: top-dose activity change, negative = inhibition, most hits filed as inhibitors; actives 0.46% (n = 360,000); AID 651768; also: % is scaled to controls: 0 for no effect and ±100 for the full control effect; nearly all actives have a fitted effect of over 55% in size
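Primary qHTS, 1536-well format. 20 nM WRN + compound, 15 min RT; start with 100 nM forked fluorophore/quencher duplex, 2 mM ATP (final); kinetic read ex 525/em 598 nm.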
FEN1 inh-2 – FEN1 inhibition, cherry-pick retest; AID 720498; Potency, µM, actives largely listed as inhibitors; FEN1 flap cleavage, TAMRA/BHQ2 fluorogenic DNA substrate; shares compounds with FEN1 inh-1; actives 79% (n = 880); also: nearly all actives have a fitted effect of over 60% in size
Starred values were filed as active, the others as inactive; [ ] = remark or other dose. Calls follow the shape of the dose curve; as a rule, active = well fitted curve in the direction sought with a large enough effect; inconclusive = small, poorly fitted or top-dose-only effect, or another doubt; inactive = no such curve, though single readings can be large; an effect the other way counts as inactive or inconclusive. Potency is read from the fitted curve at half-maximal effect.

What do the screens show for `Cc1[nH]c2ccccc2c1C(=O)C(C)OC(=O)c1ccc([N+](=O)[O-])o1` (stereo unspecified)?
Pol iota inh: 6%; Pol kappa inh: -15%; POLB inh: -24%; FEN1 inh-1: inconclusive; Pol eta inh: -26%; WRN helicase inh: -2%[11.6 µM]; FEN1 inh-2: 19*

Results for CCOC(=O)c1c(C)[nH]c(C)c1C(=O)COC(=O)c1ccc([N+](=O)[O-])s1 ?
Pol iota inh: 10µM*; Pol kappa inh: 79µM*; FEN1 inh-1: inconclusive; Pol eta inh: 22µM*; WRN helicase inh: -4%[11.6 µM]; FEN1 inh-2: 27*

Results for COc1ccc(/C=N/Nc2cc(C)nc3ccc(Br)cc23)cc1 ?
Pol iota inh: -29%; Pol kappa inh: -21%; POLB inh: -4%; FEN1 inh-1: inconclusive; Pol eta inh: -15%; WRN helicase inh: -14%[11.6 µM]; FEN1 inh-2: inconclusive

How did C/C=C(\C)C(=O)NCCN1C2=NC[C@@H](Cc3ccccc3)N2C[C@@H]1Cc1ccc(OC)cc1 do in these assays?
Pol iota inh: 8%; Pol kappa inh: -3%; FEN1 inh-1: 2%; Pol eta inh: -11%; WRN helicase inh: -6%

What do the screens show for `CCC(Sc1nc2ccsc2c(=O)n1Cc1ccc(C(=O)O)cc1)C(=O)Nc1ccc(C)c(Cl)c1` (stereo unspecified)?
Pol iota inh: inconclusive; Pol kappa inh: -30%; POLB inh: inconclusive; FEN1 inh-1: inconclusive; Pol eta inh: 79µM*; WRN helicase inh: -18%; FEN1 inh-2: inconclusive

What do the screens show for `COc1ccc2[nH]c3c(=O)n(CCCCC(=O)NCCN4CCCC4)c(=S)[nH]c3c2c1`?
Pol iota inh: inconclusive; Pol kappa inh: inconclusive; POLB inh: -24%; FEN1 inh-1: inconclusive; Pol eta inh: -18%; WRN helicase inh: inconclusive; FEN1 inh-2: inconclusive

What do the screens show for `O=C1c2ccc3c4c(ccc(c24)C(=O)N1CCCCO)C(=O)N(CCCCO)C3=O`?
Pol iota inh: inconclusive; Pol kappa inh: -3%; POLB inh: 2%; FEN1 inh-1: inconclusive; Pol eta inh: -15%; WRN helicase inh: -8%[11.6 µM]; FEN1 inh-2: 30*

What do the screens show for `CCCN1CNc2c(c(=O)[nH]c(=S)n2Cc2ccc(OC)c(OC)c2)C1`?
Pol iota inh: inconclusive; Pol kappa inh: -12%; FEN1 inh-1: -8%

Results for O=C(O)c1cc(N/N=C/c2ccc(-c3ccc(F)cc3)o2)ccc1Cl ?
Pol iota inh: inconclusive; Pol kappa inh: -14%; POLB inh: -12%; FEN1 inh-1: -2%; Pol eta inh: inconclusive; WRN helicase inh: -28%

Results for COc1ccc(/C=C2\SC(=S)N(C(Cc3ccccc3)C(=O)O)C2=O)cc1 (stereo unspecified) ?
Pol iota inh: -2%; Pol kappa inh: -9%; POLB inh: -12%; FEN1 inh-1: -6%; Pol eta inh: 4%; WRN helicase inh: inconclusive

How did COc1ccc2c(C)cc(SCC(=O)Nc3cc(C(N)=O)cc(C(N)=O)c3)nc2c1 do in these assays?
Pol iota inh: 35µM*; Pol kappa inh: -15%; POLB inh: 25µM*; FEN1 inh-1: inconclusive; Pol eta inh: 50µM*; WRN helicase inh: -6%[11.6 µM]; FEN1 inh-2: inconclusive

Results for Cc1ccc2nc(SCC(=O)NCCc3ccccc3)nc(=O)n2c1 ?
Pol iota inh: 26%; Pol kappa inh: 4%; FEN1 inh-1: -3%; Pol eta inh: -3%; WRN helicase inh: -3%

How did CCCCn1c(N)c(N(CCC(C)C)C(=O)COC(=O)c2ccc([N+](=O)[O-])s2)c(=O)[nH]c1=O do in these assays?
Pol iota inh: 79µM*; Pol kappa inh: -15%; FEN1 inh-1: -17%; Pol eta inh: inconclusive; WRN helicase inh: -6%; FEN1 inh-2: 7.6*

How did CCc1nc(SCC(=O)O)c(C#N)c2c1CCCC2 do in these assays?
Pol iota inh: 72%; Pol kappa inh: -9%; POLB inh: 8%; FEN1 inh-1: 5%; Pol eta inh: -18%; WRN helicase inh: -3%

How did O=C1C(=O)N(O)C2CCCCC2N1O (stereo unspecified) do in these assays?
Pol iota inh: 43%; Pol kappa inh: 0%; POLB inh: 17%; FEN1 inh-1: 18µM*; Pol eta inh: -21%; WRN helicase inh: 12%; FEN1 inh-2: 24*

What do the screens show for `Cc1ccc(-n2nc3c(=O)n(C(C)C(=O)NCc4ccc(OC(C)C)cc4)nc(C)c3c2C)cc1` (stereo unspecified)?
Pol iota inh: 11%; Pol kappa inh: -17%; POLB inh: 5%; FEN1 inh-1: 2%; Pol eta inh: -3%
